M1 agonist: agonists of M1 muscarinic receptor | CHO-M1 cells, Fluo-4 calcium fluorescence, agonist mode; stronger effect = higher value | B-score at 10 µM | 3% of 64,000 active | AID 626;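 active = fluorescence rise, raw or as B-score row- and column-corrected plate score, outside the 99.7% band of its plate's samples, either direction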
Pyk2 oligo antag: Pyk2 (human) oligomerization antagonism | Q14289 | Q293 cells, Pyk2 FERM NanoBiT luminescence; stronger effect = lower value | z-score (the deposit names both 25 µM and 10 µM) | 0.83% of 99,000 active;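 active = Z-score of -3 or lower, scaled per plate to the spread of control and sample wells; inactive = z-score above -3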;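 also: negative z-score means lost luminescence so less FERM oligomerization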
M1 antagonist: blocks the rat M1 muscarinic receptor response to acetylcholine; P08482; B-score at 10 µM; 3.4% of 64,000 active; CHO-M1 cells, Fluo-4 calcium, ACh EC80 antagonist mode; stronger effect = lower value;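 active = calcium fluorescence response, raw or row-and-column corrected B-score, differing from the plate sample mean either way at a set confidence level, mostly lower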
Cav32 inh: blocks human Cav3.2 T-type calcium channel. Cav3.2-expressing cells, Fluo-4 calcium fluorescence FDSS; stronger effect = lower value. B-score at 10 µM. AID 449739. 4% of 100,000 active. O95180;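 active = single-dose well whose peak fluorescence ratio is a statistical outlier from its plate by either plate-standardised score or position-corrected B-score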
Hits are given with their value. In the library only some 7.1% were active in any assay of this set; here they are far more common.

Cn1cc([N+](=O)[O-])c(C(=O)Nc2ccc(Br)cn2)n1 was read as Pyk2 oligo antag inactive and Cav32 inh inactive.
Cc1nc([N+](=O)[O-])nn1C12CC3CC(CC(Cl)(C3)C1)C2 was read as Pyk2 oligo antag inactive.
CCN1CCN(Cc2ccccc2NC(=O)Nc2ccc(C)cc2)CC1 was read as M1 agonist inactive, Pyk2 oligo antag inactive, M1 antagonist inactive and Cav32 inh inactive.
For CCn1c(CNC(=O)COc2ccc(C(C)C)cc2)nnc1SCC(=O)Nc1ccccc1 the results were Pyk2 oligo antag inactive and Cav32 inh -4.
Screening CCCCCCN=C(C)C1=C(O)C(C(=O)OC)C(C)(C)CC1=O (centres undefined) returned M1 agonist inactive, Pyk2 oligo antag inactive, M1 antagonist inactive and Cav32 inh inactive.
Screening Cn1cnnc1SCC(=O)N1c2ccccc2-c2c(ssc2=S)C1(C)C returned M1 agonist inactive and M1 antagonist -1.95.
Screening CCOC(=O)/C(N=Nc1ccc(F)cc1)=C(/O)c1ccc([N+](=O)[O-])cc1 returned Pyk2 oligo antag inactive and Cav32 inh inactive.
Screening COc1ccc(-n2ncc(S(=O)(=O)c3ccccc3)c2-c2ccc(Cl)cc2)cc1 returned Pyk2 oligo antag -3.27 and Cav32 inh -6.7.
For CCN1/C(=C/c2ccc3ccccc3[n+]2CC)C=Cc2ccccc21 the results were Pyk2 oligo antag inactive and Cav32 inh -5.4.
For Cc1ccc(-n2nc(C)c(C3C(C#N)=C(N)OC4=C3C(=O)CCC4)c2Cl)cc1 (centres undefined) the results were M1 agonist inactive and M1 antagonist inactive.
CC(C)C(NC(=O)C1CCCCC1)C(=O)NC1=NCCS1 (centres undefined) was read as Pyk2 oligo antag inactive and Cav32 inh inactive.
O=C(CNCC1CCCCC1)Nc1ccccc1N1CCCCC1 was read as Pyk2 oligo antag inactive and Cav32 inh -7.1.
Screening O=C1c2cnc3nc(SCc4ccc(Cl)cc4)nn3c2CC2c3ccccc3CCN12 (centres undefined) returned Pyk2 oligo antag inactive and Cav32 inh -6.3.
NC(=O)SCC(=O)Nc1ccc(Cl)c(Cl)c1 was read as M1 agonist inactive, Pyk2 oligo antag inactive and M1 antagonist inactive.
For Cc1ccc2oc(=O)c3cnn(CC(=O)N4CCN(c5ccccc5)CC4)c3c2c1 the results were Cav32 inh inactive.
`O=C(Nc1cccc(-c2nnn(CC(=O)N3CCc4ccccc4C3)n2)c1)C1CCC1` gave M1 agonist inactive, Pyk2 oligo antag inactive, M1 antagonist inactive and Cav32 inh -4.4.
For CCSc1ccc2nnc(-c3ccc(F)cc3)n2n1 the results were M1 agonist inactive, Pyk2 oligo antag inactive, M1 antagonist inactive and Cav32 inh inactive.
For Cc1ccc(CCNC(=O)CS(=O)Cc2nc(-c3cccc(C)c3)oc2C)cc1 (centres undefined) the results were M1 agonist inactive, M1 antagonist inactive and Cav32 inh -5.19.
For Cc1ccc(C(=O)COC(=O)C2C3C=CC(C3)C2C(=O)OCC(=O)c2ccc(C)c(C)c2)cc1C (centres undefined) the results were Pyk2 oligo antag inactive and Cav32 inh -5.08.
For CC1(C)CC(=O)C=C(c2ccc3[nH]ccc3c2)C1 the results were Cav32 inh inactive.
COC(=O)c1c(-c2ccccc2)csc1N was read as Pyk2 oligo antag inactive and Cav32 inh inactive.
For O=C(/C=C/c1ccc([N+](=O)[O-])cc1)NCCSc1ccccc1 the results were Pyk2 oligo antag inactive and Cav32 inh -3.79.
For Cc1ccccc1CSc1nnc(-c2cccs2)n1Cc1ccco1 the results were Pyk2 oligo antag inactive and Cav32 inh -6.45.
Screening CCOC(=O)c1cccc(NC(=O)CSc2nnc(COc3ccccc3)n2CC)c1 returned M1 agonist inactive, Pyk2 oligo antag inactive, M1 antagonist inactive and Cav32 inh -6.09.
Screening N#CC1=C2SCC(O)(c3ccccc3)N2C(=O)CC1c1cccs1 (centres undefined) returned M1 agonist inactive, Pyk2 oligo antag inactive, M1 antagonist inactive and Cav32 inh inactive.
`CCOC(=O)c1cnc(SC)nc1Oc1cccc(NS(=O)(=O)c2ccc(C)cc2)c1` gave Pyk2 oligo antag inactive and Cav32 inh inactive.
`Cc1nn(CC(=O)NCc2cccc3ccccc23)c(=O)c2ccccc12` gave Pyk2 oligo antag inactive and Cav32 inh inactive.
O=C(Nc1ccc(Cl)c(C(F)(F)F)c1)[C@@H]1CC=C[C@@H]2CCN(Cc3ccc(Cl)c(Cl)c3)C(=O)[C@@H]21 was read as Cav32 inh inactive.
`COc1ccc(S(=O)(=O)N(CC(=O)NCc2ccco2)C2CCCCC2)cc1OC` gave M1 agonist inactive, Pyk2 oligo antag inactive, M1 antagonist inactive and Cav32 inh inactive.
For c1csc(-c2csc3nc(CN4CCOCC4)nc(NCc4ccc5c(c4)OCO5)c23)c1 the results were M1 agonist inactive, Pyk2 oligo antag inactive, M1 antagonist inactive and Cav32 inh -7.61.
For O=C1c2ccccc2NC(c2cccc(Cl)c2)N1N=C1CCCCCC1 (centres undefined) the results were Pyk2 oligo antag inactive and Cav32 inh -3.9.
`COc1ccccc1OCCCn1cc(C#N)c2ccccc21` gave M1 agonist inactive, Pyk2 oligo antag inactive, M1 antagonist inactive and Cav32 inh -4.45.
Screening COc1ccc(N2C(=O)CC(NCc3ccc(F)cc3)C2=O)cc1 (centres undefined) returned Pyk2 oligo antag inactive and Cav32 inh inactive.
CCCC(=O)N1CCN(c2ccc(NC(=S)NC(=O)CC)cc2)CC1 was read as Pyk2 oligo antag inactive and Cav32 inh inactive.
For COc1ccc(OC)c(/C=N/N(C)c2ccccc2)c1 the results were Pyk2 oligo antag inactive and Cav32 inh inactive.
`CC(C)CN1C(=O)c2ccc(C(=O)Nc3nccs3)cc2C1=O` gave M1 agonist inactive, Pyk2 oligo antag inactive and M1 antagonist inactive.
O=C(CCn1c(=S)[nH]c2ccccc2c1=O)NCC1CCCO1 (centres undefined) was read as M1 agonist inactive, Pyk2 oligo antag inactive, M1 antagonist inactive and Cav32 inh -4.47.
`COC(=O)C1=C(N)c2ccccc2C1(C#N)c1ccccc1` (centres undefined) gave Pyk2 oligo antag inactive and Cav32 inh -9.02.
For c1ccc2sc(N3CN(CCN4CCOCC4)CN(c4nc5ccccc5s4)C3)nc2c1 the results were M1 agonist inactive, Pyk2 oligo antag inactive, M1 antagonist inactive and Cav32 inh -5.7.
For COc1cccc(CNc2cc(CSc3ccc(Cl)cc3)nc(C)n2)c1 the results were Pyk2 oligo antag inactive and Cav32 inh -8.23.
For CCOc1ccccc1NC(=O)C(=O)/C=C(\O)c1cc(OC)ccc1OC the results were Pyk2 oligo antag inactive and Cav32 inh -9.6.
`CCc1nnc(NC(=O)CSc2nc(C)c3c(c2C#N)CCCC3)s1` gave M1 agonist inactive, Pyk2 oligo antag -3.4, M1 antagonist inactive and Cav32 inh inactive.
CCOc1ccc(-n2c(COc3ccc(C)cc3)nnc2SCC(N)=O)cc1 was read as M1 agonist inactive, Pyk2 oligo antag inactive, M1 antagonist inactive and Cav32 inh inactive.
`O=C(COC(=O)CC12CC3CC(CC(C3)C1)C2)Nc1ncc(Cl)cc1Cl` gave Pyk2 oligo antag inactive and Cav32 inh -5.87.
`CCCc1ccc(OCc2ccc(C(=O)N3CCN(c4ccccn4)CC3)o2)c(OC)c1` gave M1 agonist 5.5, Pyk2 oligo antag inactive, M1 antagonist inactive and Cav32 inh -4.9.
For O=C(CSc1nnc(Cc2ccccc2)n1Cc1ccco1)NC12CC3CC(CC(C3)C1)C2 the results were M1 agonist inactive, Pyk2 oligo antag inactive, M1 antagonist inactive and Cav32 inh -3.2.

Bioassay records from PubChem.
